Measured values published in PubChem BioAssay (EPA / NIEHS).
Activity calls are given as the source filed them. How the source made its calls: active means hit-call score of the fitted dose curve at least 0.9, where 1 is the maximum; inactive means score below 0.9.

read-out: Collagen I, COL1A1 (gene 1277); assay: BSK_MyoF_CollagenI: BioMAP Diversity Plus: MyoF Assay for Collagen I Biomarker Activity (AID 2284238); details: primary human lung fibroblasts
Description: BSK_MyoF is a cell-based, multiplexed-readout assay that uses lung fibroblasts, […], with measurements taken at 24 hours after chemical dosing in a microplate: 96-well plate.BSK_MyoF_CollagenI is an assay component measured in the BSK_MyoF assay. It measures Collagen I antibody related to regulation of gene expression using ELISA technology.Data from the assay component BSK_MyoF_CollagenI was analyzed at the endpoint, BSK_MyoF_CollagenI, in the positive analysis fitting direction relative to DMSO as the negative control and baseline of activity. Using a type of binding reporter, gain or loss-of-signal activity can be used to understand protein changes. To generalize the intended target to other relatable targets, this assay endpoint is annotated to the 'cell adhesion molecules' intended target family, where the subfamily is 'collagen'.
The levels of cell surface (or secreted, indicated by the prefix "s") biomarker endpoints were measured by ELISA. Overt cytotoxicity to cells in confluent adherent cultures (all systems other than the BT system) was assessed by measuring total protein levels using sulforhodamine B (SRB) staining in parallel cultures at the time of biomarker measurements, indicated as SRB endpoints. For proliferation assays for adherent cell types, individual cell types are cultured at sub-confluence and relative cell numbers quantified by SRB staining at time points optimized for each system (48 h: 3C and CASM3C systems; 72 h: BT and HDF3CGF systems; 96 h: SAg system). SRB was performed by staining cells with 0.1% SRB after fixation with 10% TCA and reading wells at 560 nm.Viability and proliferation of PBMC (T cells) was quantified by Alamar Blue reduction for the SAg and BT systems. For PBMC viability (referred to as PBMC Cytotoxicity within the assay endpoint names), cells were plated (75,000/well in a 96-well plate) and then chemical samples added for 1 h before addition of activators, SEB and TSST-1 (20 ng/mL final concentration each). Cells were incubated for 90 h. Then, Alamar Blue (20 uL/well) (Invitrogen, Cat DAL1100) was added for 6 h, and the plates were read with a fluorescence microplate reader at 546/580 nm (excitation/emission). For PBMC proliferation, cells were plated and activated as above but incubated for only 16 h prior to addition of Alamar Blue. Plates were read after 6 h.

Structure (SMILES)	outcome	AC50
CCCCCCCCCCCC(C)=O	inactive	–
CC1=CC=C(C(C)C)CC1	inactive	–
CC(C)[N+](C)(CCOC(=O)C1c2ccccc2Oc2ccccc21)C(C)C	inactive	–
CCCCC1C(=O)N(c2ccccc2)N(c2ccccc2)C1=O	inactive	–
CCCCCCCCC(CO)CCCCCC (stereo not given)	inactive	–
C=C(C)C(=O)OCCCCCCCCCCCC	inactive	–
O=C(Cl)c1c(Cl)c(Cl)c(C(=O)Cl)c(Cl)c1Cl	inactive	–
CCN1CN(CC)CN(CC)C1	inactive	–
CC/C=C\CCOC(=O)c1ccccc1O	–	31.1 µM (active)
CCNc1nc(NC(C)(C)C)nc(OC)n1	inactive	–
C=CC(=O)NCOCCCC	inactive	–
CC=C(C)C(C)=O	inactive	–
C=CC(=O)NC(C)(C)C	inactive	–
CCCCCCCO	inactive	–
Fc1ccc(Br)cc1	inactive	–
Nc1cccc(N)n1	inactive	–
CC1(C)CC(O)CC(C)(C)N1[O]	inactive	–
CC=C(C)C=CC=C(C)C	inactive	–
CC/C=C\C/C=C\C/C=C\CCCCCCCC(=O)OC	–	9.7 µM (active)
CCOC(=O)C1=NOC(c2ccccc2)(c2ccccc2)C1	inactive	–

Structure (SMILES)	outcome	AC50
CC(C)CCCCCOC(=O)CS	inactive	–
CCC1(C)C(=O)N(Cl)C(=O)N1Cl (stereo not given)	inactive	–
c1ccc2sc(SSN3CCOCC3)nc2c1	–	15.5 µM (active)
Oc1c(Cl)cc(Cl)c(Cl)c1Cl	–	20 µM (active)
CC(C)c1cccc(C(C)C)c1N	inactive	–
C=CC(=O)OCC(C)OCC(C)OCC(C)OC(=O)C=C (stereo not given)	–	30.4 µM (active)
C=CC(=O)OCCCCCCCC(C)C	inactive	–
Oc1ccc(/C=C/c2cc(O)cc(O)c2)cc1	inactive	–
Clc1cc(Cl)c(Cl)c(Cl)c1Cl	inactive	–
Cc1c(O)cccc1O	inactive	–
COC(OC)(C(=O)c1ccccc1)c1ccccc1	inactive	–
COc1ccc(C(=O)c2ccccc2)c(O)c1	inactive	–
O=C1CCCCCCCCCCC1	inactive	–
C=CCCCCCCCCC=O	inactive	–
CCCCCC1=CCCC1=O	inactive	–
O=C(O)C(F)(F)C(F)(F)C(F)(F)C(F)(F)C(=O)O	inactive	–
O=C1CCCCCCCCCCCN1	inactive	–
CCOC(=O)/C=C\C(=O)OCC	inactive	–
O=C(Oc1ccccc1)c1ccccc1C(=O)Oc1ccccc1	inactive	–
c1ccc2c(c1)[nH]c1ccccc12	inactive	–
